Laboratory results reported in PubChem BioAssay (NCATS).
Results filed as inconclusive are left out. Calls of active or inactive are those of the source. Calls follow the shape of the dose curve; as a rule, active = well fitted inhibition curve with a large enough effect; inconclusive = small, poorly fitted or top-dose-only effect; inactive = no such curve, though single readings can be large or run the other way.
% is scaled to controls: 0 for no effect and ±100 for the full control effect.

What follows are compounds tested on Zika virus NS2B-NS3 protease (linked construct) (assay: Primary screen NINDS Rhodamine qHTS for Zika virus inhibitors (AID 1347160; also: nearly all actives have a fitted effect of over 55% in size)). Conditions: purified NS2B-NS3 protease, Rhodamine110 substrate fluorescence; series mostly up to 57.1 µM; activity change, negative = inhibition: at the top concentration.
Summary of the method: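 Rhodamine110-peptide cleavage (1.5 µM substrate) by 25 nM linked NS2B-NS3 enzyme at pH 8.0 (Tris, Tween 20), after 15 min RT preincubation with compounds; 15-min fluorescence change normalized to controls and Hill-fitted.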
In the case of `O=c1[nH]cnc2c1ncn2[C@@H]1O[C@H](CO)[C@@H](O)[C@H]1O`, the “outcome” value is reported as “inactive”.
For `CCOC(CN1CCN(CC(C)C(=O)c2ccccc2)CC1)c1ccccc1` (configuration not stated), the “activity change, negative = inhibition” value was -3.81% (inactive).
In the case of `CC(C)(C)C(=O)C(Oc1ccc(Cl)cc1)n1ccnc1` (configuration not stated), the “outcome” value is reported as “inactive”.
In the case of `O=C(CCCN1CCN(c2ccccn2)CC1)c1ccc(F)cc1`, the “activity change, negative = inhibition” value is reported as 32.5% (inactive).
In the case of `Cc1ccc2nc(N)[nH]c(=O)c2c1Sc1ccncc1`, the “outcome” value is reported as “inactive”.
`CCCCN1CCCC[C@H]1C(=O)Nc1c(C)cccc1C` was tested, and the “outcome” value was “inactive”.
`c1ccc(CN(CC2=NCCN2)c2ccccc2)cc1` was tested, and the “activity change, negative = inhibition” value was 40.4% (inactive).
In the case of `C[C@@H]1CN(c2c(F)c(F)c3c(=O)c(C(=O)O)cn(C4CC4)c3c2F)C[C@H](C)N1`, the outcome is reported as “inactive [at 10.7 µM]”.
`OCC(O)CN1CCN(c2ccccc2)CC1` (configuration not stated) was tested, and the “activity change, negative = inhibition” value was 18.3% (inactive).
For `CCOC(=O)[C@H](CCc1ccccc1)N[C@@H](C)C(=O)N1C(=O)N(C)C[C@H]1C(=O)O`, the “activity change, negative = inhibition” value was 55.2% (inactive).
For `Cn1c(=O)c2c(ncn2CC2OCCO2)n(C)c1=O`, the “activity change, negative = inhibition” value was 21.2% (inactive).
With `CS(=O)(=O)c1ccc([C@@H](O)[C@@H](CF)NC(=O)C(Cl)Cl)cc1` the “activity change, negative = inhibition” value was -2.53% (inactive).
For `CCCCOc1cc(C(=O)OCCN(CC)CC)ccc1N`, the “activity change, negative = inhibition” value was 26.2% (inactive).
For `COc1ccc2cc1Oc1ccc(cc1)C[C@H]1c3c(cc4c(c3Oc3cc5c(cc3OC)CCN(C)[C@@H]5C2)OCO4)CCN1C`, the “activity change, negative = inhibition” value was 251% (inactive).
With `CC/C=C(\C(=O)N[C@@H]1C(=O)N2C(C(=O)OCOC(=O)C(C)(C)C)=C(COC(N)=O)CS[C@H]12)c1csc(N)n1` the “activity change, negative = inhibition” value was -4.39% [at 33.1 µM] (inactive).
In the case of `COc1ccc2[nH]c(S(=O)Cc3ncc(C)c(OC)c3C)nc2n1` (configuration not stated), the “activity change, negative = inhibition” value is reported as 62.6% (inactive).
In the case of `O=C1Nc2ccc(Cl)cc2[C@@](C#CC2CC2)(C(F)(F)F)O1`, the “activity change, negative = inhibition” value is reported as -14.9% (inactive).
